Measured values taken from PubChem BioAssay.
Active and inactive are the calls of the source. Unless noted, how the calls were made is not given here.

Assays:
[1] = inhibitors of CD8+ T cell-vesicle binding, pilot screen, LFA-1/ICAM-1 modulator project, MLPCN validation set, flow cytometry (AID 2523;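 active means response below a set limit, under 55% cells CD8-positive and vesicle-bound, and CD8 cells' 90th-percentile brightness under 279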;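 on vesicle binding response: mean PE anti-B7-1 fluorescence of CD8+ cells relative to row control; 100% = QL9-loaded vesicles with DMSO vehicle in the same plate row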); conditions: 2C mouse CD8+ T cells, at 7 µM, stronger effect = lower value; double positive events: measured here: CD8+/vesicle+ event percentage
[2] = molecular target: Integrin beta-1 (Homo sapiens) + Integrin alpha-4 (Homo sapiens) (UniProt P13612+P05556); assay: inhibition of HUTS-21 binding to VLA-4, pilot screen, VLA-4 allosteric modulator project, U937 cells, HUTS-21 mAb, flow cytometry, validation set (AID 2674;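 active means inhibition above 50%, about 3 SD of the validation set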;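 further: antibody binding induced by the VLA-4 ligand LDV present at three times its Kd; 0% = LDV ligand with antibody and no compound and 100% = antibody without LDV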); conditions: HUTS-21 LIBS mAb binding, at 6.7 µM, stronger effect = higher value
Integrin beta-1 (Homo sapiens) + Integrin alpha-4 (Homo sapiens), sequence (P05556 whole entry, looked up): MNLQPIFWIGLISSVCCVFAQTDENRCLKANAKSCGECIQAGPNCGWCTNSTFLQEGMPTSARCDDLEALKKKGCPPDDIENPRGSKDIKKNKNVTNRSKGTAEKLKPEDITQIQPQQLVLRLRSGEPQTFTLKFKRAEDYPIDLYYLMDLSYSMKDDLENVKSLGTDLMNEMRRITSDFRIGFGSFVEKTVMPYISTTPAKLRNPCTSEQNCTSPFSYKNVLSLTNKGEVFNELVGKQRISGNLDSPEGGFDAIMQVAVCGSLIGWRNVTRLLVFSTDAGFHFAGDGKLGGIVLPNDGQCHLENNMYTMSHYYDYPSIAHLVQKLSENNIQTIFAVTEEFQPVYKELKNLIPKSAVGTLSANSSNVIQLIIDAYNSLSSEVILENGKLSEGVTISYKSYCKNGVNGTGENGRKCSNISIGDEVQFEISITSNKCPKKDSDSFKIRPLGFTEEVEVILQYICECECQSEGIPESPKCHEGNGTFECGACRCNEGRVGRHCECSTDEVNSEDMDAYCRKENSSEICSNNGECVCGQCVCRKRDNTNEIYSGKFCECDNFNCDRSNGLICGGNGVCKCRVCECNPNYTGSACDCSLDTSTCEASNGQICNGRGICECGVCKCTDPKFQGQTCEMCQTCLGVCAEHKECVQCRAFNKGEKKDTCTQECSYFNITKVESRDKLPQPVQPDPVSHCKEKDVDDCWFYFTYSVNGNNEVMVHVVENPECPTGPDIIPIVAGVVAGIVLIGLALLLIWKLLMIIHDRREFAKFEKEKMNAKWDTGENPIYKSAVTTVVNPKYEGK
Integrin beta-1 (Homo sapiens) + Integrin alpha-4 (Homo sapiens), sequence (P13612 whole entry, looked up): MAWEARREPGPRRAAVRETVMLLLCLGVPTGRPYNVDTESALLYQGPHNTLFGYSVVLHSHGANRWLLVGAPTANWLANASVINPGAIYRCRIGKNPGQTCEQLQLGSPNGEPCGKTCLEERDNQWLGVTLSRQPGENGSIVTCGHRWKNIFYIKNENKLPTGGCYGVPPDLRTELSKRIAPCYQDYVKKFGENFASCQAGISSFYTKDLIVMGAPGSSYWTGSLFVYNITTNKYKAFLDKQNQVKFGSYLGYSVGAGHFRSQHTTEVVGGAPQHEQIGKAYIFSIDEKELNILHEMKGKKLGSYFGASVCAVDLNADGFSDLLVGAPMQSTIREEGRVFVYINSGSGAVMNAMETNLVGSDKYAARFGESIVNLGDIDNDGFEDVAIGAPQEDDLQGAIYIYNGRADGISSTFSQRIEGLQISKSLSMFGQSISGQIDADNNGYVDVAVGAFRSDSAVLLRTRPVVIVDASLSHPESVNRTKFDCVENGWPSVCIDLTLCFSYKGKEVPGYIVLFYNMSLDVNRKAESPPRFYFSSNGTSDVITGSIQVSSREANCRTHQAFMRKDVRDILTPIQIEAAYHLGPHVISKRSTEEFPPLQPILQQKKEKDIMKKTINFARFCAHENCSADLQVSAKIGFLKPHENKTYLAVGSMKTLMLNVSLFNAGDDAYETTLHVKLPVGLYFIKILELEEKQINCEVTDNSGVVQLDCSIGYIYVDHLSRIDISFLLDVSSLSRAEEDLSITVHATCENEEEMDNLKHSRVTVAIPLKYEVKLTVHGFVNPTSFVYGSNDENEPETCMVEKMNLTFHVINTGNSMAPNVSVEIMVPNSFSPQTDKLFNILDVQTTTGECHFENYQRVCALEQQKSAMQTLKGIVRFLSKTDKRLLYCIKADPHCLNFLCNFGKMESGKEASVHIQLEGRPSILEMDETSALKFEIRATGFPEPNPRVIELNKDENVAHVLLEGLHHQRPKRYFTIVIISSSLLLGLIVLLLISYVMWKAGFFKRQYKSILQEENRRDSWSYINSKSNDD

[3] = superoxide lowering in aged yeast cells, pilot screen, validation compound set (AID 2706;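 active means superoxide response below 65% of plate, a cut near 3 SD across the whole screen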;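 further: yeast exposed to compound for one week at 30 degrees C before staining; 100% = mean of all compound wells on the same plate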); conditions: S. cerevisiae aging, superoxide DHE fluorescence; at 10 µM; stronger effect = lower value
[4] = molecular target: Beta-adrenergic receptor kinase 1 (Homo sapiens) (UniProt P25098); assay: GRK2 binders displacing RNA aptamer, biochemical, validation, human GRK2, bead flow cytometry (AID 488806;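 active means aptamer binding inhibition above 30%, about 3 SD of noise from non-fluorescent compounds; inactive means inhibition at or below 30%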); conditions: bead-bound GRK2, FAM-aptamer displacement, at 10 µM, stronger effect = higher value
Beta-adrenergic receptor kinase 1 (Homo sapiens), sequence (P25098 whole entry, looked up): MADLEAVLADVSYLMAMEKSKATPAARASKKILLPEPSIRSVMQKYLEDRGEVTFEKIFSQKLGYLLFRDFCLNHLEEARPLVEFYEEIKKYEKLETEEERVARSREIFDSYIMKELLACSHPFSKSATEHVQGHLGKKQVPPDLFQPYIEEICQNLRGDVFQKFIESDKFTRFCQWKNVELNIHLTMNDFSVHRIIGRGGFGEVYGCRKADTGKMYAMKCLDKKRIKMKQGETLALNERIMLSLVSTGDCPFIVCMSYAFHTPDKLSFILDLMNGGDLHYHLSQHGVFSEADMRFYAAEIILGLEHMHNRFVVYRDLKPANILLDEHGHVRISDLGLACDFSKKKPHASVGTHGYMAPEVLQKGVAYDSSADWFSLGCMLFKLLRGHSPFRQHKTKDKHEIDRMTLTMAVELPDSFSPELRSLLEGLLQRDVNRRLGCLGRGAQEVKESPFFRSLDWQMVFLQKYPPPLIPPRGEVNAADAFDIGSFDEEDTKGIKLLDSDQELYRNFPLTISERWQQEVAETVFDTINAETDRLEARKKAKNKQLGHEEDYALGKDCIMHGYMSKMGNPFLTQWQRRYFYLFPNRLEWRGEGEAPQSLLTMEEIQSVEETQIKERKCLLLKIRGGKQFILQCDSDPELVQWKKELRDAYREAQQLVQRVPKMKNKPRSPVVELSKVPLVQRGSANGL

[5] = molecular target: Beta-2 adrenergic receptor (Homo sapiens) (UniProt P07550); assay: beta2AR agonists driving receptor internalization, pilot screen, cell-based, FAP fluorogen, flow cytometry, validation set (AID 504459;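 active means percent response above 42, roughly 3 SD of non-fluorescent test compounds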;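 further: agonist-driven loss of surface beta2AR via internalization measured by FAP dye flow cytometry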); conditions: Am2.2-beta2AR cells, FAP surface receptor flow cytometry; at 10 µM; stronger effect = higher value
Beta-2 adrenergic receptor (Homo sapiens), sequence (P07550 whole entry, looked up): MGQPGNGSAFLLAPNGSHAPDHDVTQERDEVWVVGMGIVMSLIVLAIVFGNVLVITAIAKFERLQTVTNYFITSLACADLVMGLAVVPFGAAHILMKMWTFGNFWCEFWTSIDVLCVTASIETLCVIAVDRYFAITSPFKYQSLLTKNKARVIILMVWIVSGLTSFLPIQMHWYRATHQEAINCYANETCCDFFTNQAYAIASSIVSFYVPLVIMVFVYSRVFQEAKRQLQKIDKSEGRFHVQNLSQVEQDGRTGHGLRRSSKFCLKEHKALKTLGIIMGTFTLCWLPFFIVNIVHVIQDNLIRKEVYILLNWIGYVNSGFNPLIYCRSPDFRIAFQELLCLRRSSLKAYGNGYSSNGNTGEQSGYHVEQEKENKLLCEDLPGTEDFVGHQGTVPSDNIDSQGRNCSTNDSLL

[6] = molecular target: AP-2 complex subunit beta (Homo sapiens) (UniProt P63010); assay: inhibitors of arrestin peptide binding to AP2, pilot screen, biochemical, validation set, GST-AP2 beads, flow cytometry (AID 504541;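 active means inhibition above 54%, about 3 SD of non-fluorescent compounds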;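 further: AP2 carries R879A mutation and is captured from E. coli lysate; bead-bound FITC arrestin peptide fluorescence measuring arrestin peptide binding to AP2; 0% = DMSO wells and 100% = excess unlabeled arrestin peptide control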); conditions: FITC arrestin peptide, at 10 µM, stronger effect = higher value
AP-2 complex subunit beta (Homo sapiens), sequence (P63010 whole entry, looked up, one chain of several): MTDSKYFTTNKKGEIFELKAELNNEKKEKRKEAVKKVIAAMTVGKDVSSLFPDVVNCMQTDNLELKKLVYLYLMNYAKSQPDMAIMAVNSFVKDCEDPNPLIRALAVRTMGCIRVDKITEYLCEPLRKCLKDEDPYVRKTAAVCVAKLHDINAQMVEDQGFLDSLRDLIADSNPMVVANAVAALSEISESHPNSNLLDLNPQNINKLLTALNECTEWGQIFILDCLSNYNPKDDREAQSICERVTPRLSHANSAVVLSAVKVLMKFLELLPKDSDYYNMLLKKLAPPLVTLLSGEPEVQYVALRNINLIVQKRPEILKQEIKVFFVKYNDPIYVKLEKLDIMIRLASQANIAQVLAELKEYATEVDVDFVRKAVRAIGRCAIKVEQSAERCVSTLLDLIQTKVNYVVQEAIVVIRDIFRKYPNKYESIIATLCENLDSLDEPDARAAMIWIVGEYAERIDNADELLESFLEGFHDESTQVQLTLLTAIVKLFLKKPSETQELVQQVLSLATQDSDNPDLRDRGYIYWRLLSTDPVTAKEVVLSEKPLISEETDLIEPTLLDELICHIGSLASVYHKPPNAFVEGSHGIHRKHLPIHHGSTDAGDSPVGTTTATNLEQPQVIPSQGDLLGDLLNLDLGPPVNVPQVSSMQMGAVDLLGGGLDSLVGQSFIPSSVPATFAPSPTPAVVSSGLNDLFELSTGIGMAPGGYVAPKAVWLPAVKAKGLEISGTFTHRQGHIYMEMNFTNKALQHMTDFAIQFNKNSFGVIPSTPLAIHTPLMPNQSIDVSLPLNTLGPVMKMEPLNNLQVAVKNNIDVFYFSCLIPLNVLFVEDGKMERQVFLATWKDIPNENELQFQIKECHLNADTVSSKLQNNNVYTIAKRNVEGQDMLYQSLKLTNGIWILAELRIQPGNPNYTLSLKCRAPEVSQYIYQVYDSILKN

[7] = yeast V-ATPase proton transport modulators, S. cerevisiae, pHLuorin, HTS validation (AID 504600; in the data active means response above about 15%;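 further: plate controls were DMSO for no effect and reference compound for full effect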); conditions: S. cerevisiae pHLuorin cytosolic pH, at 10 µM, stronger effect = higher value
[8] = system: anti-desmoglein-3 scFv antibody binding to human DSG3; assay: inhibitors of anti-DSG3 scFv binding to DSG3, pilot screen, biochemical, validation compound set, bead-based, flow cytometry (AID 588368;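 active means binding below the plate cutoff, the plate median minus 3 SD, with a reading above zero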;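 further: signal is the median channel fluorescence of bead-bound GFP antibody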); conditions: Protein G beads, DSG3-Fc, scFv-GFP binding, at 10 µM, stronger effect = lower value
[9] = system: Botulinum neurotoxin type F light chain protease (Clostridium botulinum); assay: Botulinum neurotoxin type F light chain protease inhibition, multiplex microsphere flow cytometry, validation set (AID 588459); conditions: multiplex microsphere protease substrate cleavage assay, at 10 µM, stronger effect = higher value
[10] = molecular target: Botulinum neurotoxin type A (Clostridium botulinum) (UniProt P0DPI0); assay: BoNT/A light chain protease inhibitors, biochemical, multiplex microsphere flow cytometry, validation set (AID 588460); conditions: at 10 µM, stronger effect = higher value
[11] = molecular target: Lethal factor (Bacillus anthracis) (UniProt P15917); assay: Lethal factor protease inhibitors, Bacillus anthracis, multiplex microsphere cleavage assay, validation set (AID 588461); conditions: flow cytometry, at 10 µM, stronger effect = higher value
[12] = inhibitors of fungal efflux pumps CDR1, CDR2, MDR1, pilot screen, validation compound set, multiplex, phenotypic (AID 588506;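 active means efflux inhibition above 0.42, the validation set average plus 4 SD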;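 further: Nile Red retained in cells so higher fluorescence means more efflux inhibition; 0 = negative control wells and 1 = enniatin B 25 µM full block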); conditions: S. cerevisiae pump-expressing triplex, Nile Red efflux flow cytometry; at 10 µM; stronger effect = higher value
[13] = molecular target: ATP-binding cassette sub-family B member 6 (Homo sapiens) (UniProt Q9NP58); assay: ABCB6 transporter inhibitors, pilot screen, K562-ABCB6 cells, flow cytometry, validation set (AID 588550;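 active means inhibition above the screen-wide mean plus 3 SD, about 51%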;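 further: 0% = DMSO wells and 100% = benzethonium chloride 70 µM positive control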); conditions: K562-ABCB6 porphyrin accumulation, 1 h, at 10 µM, stronger effect = higher value
ATP-binding cassette sub-family B member 6 (Homo sapiens), sequence (Q9NP58 whole entry, looked up): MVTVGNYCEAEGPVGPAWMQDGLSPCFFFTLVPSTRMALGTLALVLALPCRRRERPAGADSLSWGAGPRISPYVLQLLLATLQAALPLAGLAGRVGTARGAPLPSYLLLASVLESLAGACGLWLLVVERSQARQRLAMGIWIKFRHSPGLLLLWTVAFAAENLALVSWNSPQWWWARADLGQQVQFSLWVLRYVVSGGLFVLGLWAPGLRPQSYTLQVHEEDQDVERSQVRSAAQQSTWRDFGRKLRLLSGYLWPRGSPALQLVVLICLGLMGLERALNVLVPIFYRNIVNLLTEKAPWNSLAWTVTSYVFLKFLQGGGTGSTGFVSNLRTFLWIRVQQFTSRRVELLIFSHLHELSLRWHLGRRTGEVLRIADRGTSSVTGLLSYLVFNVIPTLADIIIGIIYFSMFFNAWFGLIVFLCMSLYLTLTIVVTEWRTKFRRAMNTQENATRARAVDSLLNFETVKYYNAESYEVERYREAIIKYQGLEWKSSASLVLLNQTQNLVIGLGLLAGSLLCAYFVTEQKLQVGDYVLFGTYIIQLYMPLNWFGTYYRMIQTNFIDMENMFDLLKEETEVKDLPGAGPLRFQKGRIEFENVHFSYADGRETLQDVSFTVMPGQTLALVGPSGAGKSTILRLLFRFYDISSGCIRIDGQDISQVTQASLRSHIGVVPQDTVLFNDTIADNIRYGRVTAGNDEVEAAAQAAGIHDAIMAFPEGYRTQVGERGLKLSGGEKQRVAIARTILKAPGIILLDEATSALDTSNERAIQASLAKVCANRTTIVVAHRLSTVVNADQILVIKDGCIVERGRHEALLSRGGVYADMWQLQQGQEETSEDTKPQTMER

[14] = promoters of myeloid differentiation in arrested cells, primary screen, cell-based, GFP/MAC1 double positive, flow cytometry, validation set (AID 588685;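 active means differentiation response of at least 50%, scaled between solvent and reference control, from cells with both markers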;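 further: compound exposure lasts four days before antibody staining and flow analysis; 0% = DMSO wells and 100% = 5 µM fulvestrant positive control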); conditions: ER-HoxA9 marrow cells, stronger effect = higher value
[15] = RPL19A-GFP modulators, yeast TOR pathway, confirmation, cell-based, S. cerevisiae, flow cytometry, cherry picks, mother/daughter gates (AID 2270;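 active means GFP response below 50% of the DMSO control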); conditions: S. cerevisiae RPL19A-GFP strain, 3 h, at 10 µM, stronger effect = lower value, 100 = same GFP as DMSO wells
[16] = LAP4-GFP expression modulators in yeast, confirmation, cell-based, cherry picks, flow cytometry, mother/daughter gates (AID 2271;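 active means GFP response above 150% of the DMSO control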;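 further: ratio of sample to DMSO plate mean so 100% equals DMSO level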); conditions: S. cerevisiae LAP4-GFP strain, 3 h, at 10 µM, stronger effect = higher value
[17] = modulators of CIT2-GFP expression in yeast, confirmation, S. cerevisiae, GFP fusion, cherry picks, mother/daughter gates (AID 2274;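 active means GFP response above 150% of the DMSO level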); conditions: S. cerevisiae CIT2-GFP strain, flow cytometry, 3 h, at 10 µM, stronger effect = higher value
[18] = measured here: daughter cell gate
[19] = measured here: mother cell gate
[20] = measured here: daughter cell gate response
[21] = measured here: mother cell gate response

For `CC/C(=C\C=C\[C@@H]1C=C[C@@H]2CCC[C@H]2[C@@H]1C(=O)c1ccc[nH]1)[C@@H]1O[C@@H]([C@@H](C)C(=O)O)CC[C@@H]1C`, the double positive events [1] was 60.2%, the vesicle binding response [1] was 275% (inactive) and the inhibition [2] was -7.08% (inactive). For the same compound, the superoxide response (% of plate) [3] was 94% (inactive), the aptamer binding inhibition [4] was 2% (inactive) and the response [5] was 9.7% (inactive). The inhibition [6] was 0.83% (inactive), the response [7] was -0.4% (inactive) and the binding (% of control) [8] was 107% (inactive). The inhibition [9] was 1.9% (inactive), the inhibition [10] was 0.5% (inactive) and the inhibition [11] was -4.4% (inactive). For the same compound, the efflux inhibition (fraction of control) [12] was 0 (inactive), the inhibition [13] was -1% (inactive) and the differentiation response [14] was -4% (inactive).

For `O=C1NC(=O)N(Cc2ccco2)C(=O)/C1=C/c1ccc(-c2cccc([N+](=O)[O-])c2)o1`, the GFP response vs DMSO [15] was 102% (inactive), the GFP response vs DMSO [15, 18] was 102% and the GFP response vs DMSO [15, 19] was 96.7%. The GFP response relative to DMSO [16] was 167% (active), the GFP response relative to DMSO [16, 20] was 151% and the GFP response relative to DMSO [16, 21] was 176%. For the same compound, the GFP response, % of DMSO [17] was 93% (inactive), the GFP response, % of DMSO [17, 18] was 95.6% and the GFP response, % of DMSO [17, 19] was 85.8%.

For `Cc1nc2ccccc2c(=O)n1-c1ccc(C(=O)O)cc1`, the double positive events [1] was 63.4%, the vesicle binding response [1] was 165% (inactive) and the inhibition [2] was 2.93% (inactive). The superoxide response (% of plate) [3] was 96.8% (inactive), the aptamer binding inhibition [4] was 3% (inactive) and the response [5] was 0.79% (inactive). The inhibition [6] was 34.5% (inactive), the response [7] was -10.1% (inactive) and the binding (% of control) [8] was 101% (inactive). For the same compound, the inhibition [9] was 0.9% (inactive), the inhibition [10] was -0.2% (inactive) and the inhibition [11] was -5.6% (inactive). The efflux inhibition (fraction of control) [12] was -0.43 (inactive), the inhibition [13] was -3% (inactive) and the differentiation response [14] was -8.96% (inactive).

In the case of `Nc1ccc([As](=O)(O)O)cc1`, the double positive events [1] is reported as 53.2%, the vesicle binding response [1] is reported as 190% (inactive) and the inhibition [2] is reported as 7.22% (inactive). For the same compound, the superoxide response (% of plate) [3] was 108% (inactive), the aptamer binding inhibition [4] was 2% (inactive) and the inhibition [6] was -9.89% (inactive). For the same compound, the response [7] was -3.63% (inactive), the binding (% of control) [8] was 99.6% (inactive) and the inhibition [9] was -3.5% (inactive). The inhibition [10] was -1.7% (inactive), the inhibition [11] was 6.8% (inactive) and the efflux inhibition (fraction of control) [12] was -0.35 (inactive). The inhibition [13] was 3% (inactive) and the differentiation response [14] was -0.2% (inactive).

With `c1cnc2c(c1)ccc1ncccc12` the double positive events [1] was 64.8%, the vesicle binding response [1] was 165% (inactive) and the inhibition [2] was 0.59% (inactive). The superoxide response (% of plate) [3] was 83.3% (inactive), the aptamer binding inhibition [4] was 8% (inactive) and the response [5] was -15% (inactive). The inhibition [6] was -6.24% (inactive), the response [7] was 21.4% (active) and the binding (% of control) [8] was 102% (inactive). The inhibition [9] was -4.1% (inactive), the inhibition [10] was -0.7% (inactive) and the inhibition [11] was -2.4% (inactive). For the same compound, the efflux inhibition (fraction of control) [12] was 0.08 (inactive), the inhibition [13] was 4% (inactive) and the differentiation response [14] was -17.8% (inactive).

With `CCCC(C)(COC(N)=O)COC(=O)NC(C)C` (stereo not given) the double positive events [1] was 64.3%, the vesicle binding response [1] was 111% (inactive) and the inhibition [2] was 23.6% (inactive). The superoxide response (% of plate) [3] was 94.5% (inactive), the aptamer binding inhibition [4] was 6% (inactive) and the response [5] was -23.9% (inactive). The inhibition [6] was -2.17% (inactive), the response [7] was 9.22% (inactive) and the binding (% of control) [8] was 101% (inactive). For the same compound, the inhibition [9] was 0.5% (inactive), the inhibition [10] was 1.4% (inactive) and the inhibition [11] was 6.3% (inactive). The efflux inhibition (fraction of control) [12] was -0.13 (inactive), the inhibition [13] was 6% (inactive) and the differentiation response [14] was 44.3% (inactive).

In the case of `NCC(O)c1ccc(O)cc1` (stereo not given), the double positive events [1] is reported as 66.5%, the vesicle binding response [1] is reported as 150% (inactive) and the inhibition [2] is reported as -2.27% (inactive). For the same compound, the superoxide response (% of plate) [3] was 94.8% (inactive), the aptamer binding inhibition [4] was 2% (inactive) and the response [5] was 8.68% (inactive). For the same compound, the inhibition [6] was -8.51% (inactive), the response [7] was 2.02% (inactive) and the binding (% of control) [8] was 103% (inactive). For the same compound, the inhibition [9] was 1.9% (inactive), the inhibition [10] was 1% (inactive) and the inhibition [11] was 6% (inactive). The efflux inhibition (fraction of control) [12] was -0.35 (inactive), the inhibition [13] was 8% (inactive) and the differentiation response [14] was 2.46% (inactive).

For `O=C1NC(=O)N(c2ccccc2)C(=O)/C1=C\c1ccc([N+](=O)[O-])o1`, the GFP response vs DMSO [15] was 98.7% (inactive), the GFP response vs DMSO [15, 18] was 99.8% and the GFP response vs DMSO [15, 19] was 98%. For the same compound, the GFP response relative to DMSO [16] was 101% (inactive), the GFP response relative to DMSO [16, 20] was 101% and the GFP response relative to DMSO [16, 21] was 102%. For the same compound, the GFP response, % of DMSO [17] was 103% (inactive), the GFP response, % of DMSO [17, 18] was 105% and the GFP response, % of DMSO [17, 19] was 104%.

For `O=c1oc2ccccc2c(O)c1[C@H]1c2ccc(O)cc2Oc2c1c(=O)oc1ccccc21`, the GFP response vs DMSO [15] was 108% (inactive), the GFP response vs DMSO [15, 18] was 96.1% and the GFP response vs DMSO [15, 19] was 98.9%. For the same compound, the GFP response relative to DMSO [16] was 190% (active), the GFP response relative to DMSO [16, 20] was 167% and the GFP response relative to DMSO [16, 21] was 192%. The GFP response, % of DMSO [17] was 76.9% (inactive), the GFP response, % of DMSO [17, 18] was 78.5% and the GFP response, % of DMSO [17, 19] was 71.9%.

For `O=C1NC(=S)N(c2ccccc2)C(=O)/C1=C/c1ccco1`, the GFP response vs DMSO [15] was 98.8% (inactive), the GFP response vs DMSO [15, 19] was 91.4% and the GFP response relative to DMSO [16] was 112% (inactive). For the same compound, the GFP response relative to DMSO [16, 20] was 116%, the GFP response relative to DMSO [16, 21] was 111% and the GFP response, % of DMSO [17] was 84.8% (inactive). It also gave a GFP response, % of DMSO [17, 19] of 65.5%.

In the case of `Cc1cc(NS(=O)(=O)c2ccc(N)cc2)no1`, the inhibition [9] is reported as 0% (inactive) and the inhibition [10] is reported as 0.1% (inactive).

With `CC12CCC3C(CC=C4CC5(CCC43C)OCCO5)C1CCC2=O` (stereo not given) the double positive events [1] was 65.4%, the vesicle binding response [1] was 179% (inactive) and the inhibition [2] was -9.06% (inactive). For the same compound, the superoxide response (% of plate) [3] was 95.3% (inactive), the aptamer binding inhibition [4] was 3% (inactive) and the response [5] was 0.6% (inactive). For the same compound, the inhibition [6] was -3.19% (inactive), the response [7] was 0.24% (inactive) and the binding (% of control) [8] was 108% (inactive). For the same compound, the inhibition [9] was 4.6% (inactive), the inhibition [10] was -0.8% (inactive) and the inhibition [11] was 3.9% (inactive). The efflux inhibition (fraction of control) [12] was -0.24 (inactive), the inhibition [13] was 15% (inactive) and the differentiation response [14] was -4.09% (inactive).

For `C[C@H]1CCCC(=O)CCCCCc2cc(O)cc(O)c2C(=O)O1`, the double positive events [1] was 60.2%, the vesicle binding response [1] was 160% (inactive) and the inhibition [2] was 0.59% (inactive). For the same compound, the superoxide response (% of plate) [3] was 101% (inactive), the aptamer binding inhibition [4] was -1% (inactive) and the response [5] was -25.5% (inactive). For the same compound, the inhibition [6] was -10.7% (inactive), the response [7] was 6% (inactive) and the binding (% of control) [8] was 106% (inactive). For the same compound, the inhibition [9] was -0.4% (inactive), the inhibition [10] was -1.7% (inactive) and the inhibition [11] was 4.1% (inactive). The efflux inhibition (fraction of control) [12] was -0.13 (inactive), the inhibition [13] was 0% (inactive) and the differentiation response [14] was 5.85% (inactive).
